Holding throughout (test): DAPPL (digital affinity profiling via proximity ligation, sequencing); 10 mM Tris-HCl pH 7.5, 50 mM NaCl, 1 mM DTT, 4% glycerol, room temperature, 30 min; GST-TFs on glutathione beads, 16-mer random dsDNA library, 0.1% formaldehyde crosslink after washing; high values mean tight binding
Settings in all cases: protein: recombinant; tags: N-terminal GST; dsDNA, one strand shown

The target of experiment [1] is T1, ELK1 (Homo sapiens, UniProt P19419 1-428).
T1 sequence: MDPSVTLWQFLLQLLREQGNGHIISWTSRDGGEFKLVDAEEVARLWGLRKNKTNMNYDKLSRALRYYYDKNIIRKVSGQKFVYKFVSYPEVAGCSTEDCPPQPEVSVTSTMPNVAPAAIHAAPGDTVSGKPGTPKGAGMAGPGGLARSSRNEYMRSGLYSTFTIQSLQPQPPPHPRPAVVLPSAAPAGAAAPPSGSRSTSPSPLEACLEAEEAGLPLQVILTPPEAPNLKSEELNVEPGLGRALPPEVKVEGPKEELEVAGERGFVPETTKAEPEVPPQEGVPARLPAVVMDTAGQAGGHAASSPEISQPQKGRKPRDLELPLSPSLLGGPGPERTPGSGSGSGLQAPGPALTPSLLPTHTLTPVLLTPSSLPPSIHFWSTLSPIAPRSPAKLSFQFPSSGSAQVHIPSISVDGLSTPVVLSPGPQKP
Put shortly: (§1)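 Binding signal is each hexamer's read frequency for a factor divided by its frequency in the tag-only sample. The factors were GST-fused human transcription factors from yeast, captured on glutathione beads, DNA-barcoded and pooled with that sample. Pools were incubated with 200 nmole of a random double-stranded 16-mer DNA library in Tris/NaCl/DTT/glycerol buffer at room temperature for 30 min, then washed, crosslinked with 0.1% formaldehyde, proximity-ligated with BsaI/T4 ligase (1 h, 37 °C), PCR-amplified and sequenced on an Illumina NextSeq500.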

Experiment [2] addresses T2, ERG (Homo sapiens, UniProt P11308 1-479).
T2 sequence: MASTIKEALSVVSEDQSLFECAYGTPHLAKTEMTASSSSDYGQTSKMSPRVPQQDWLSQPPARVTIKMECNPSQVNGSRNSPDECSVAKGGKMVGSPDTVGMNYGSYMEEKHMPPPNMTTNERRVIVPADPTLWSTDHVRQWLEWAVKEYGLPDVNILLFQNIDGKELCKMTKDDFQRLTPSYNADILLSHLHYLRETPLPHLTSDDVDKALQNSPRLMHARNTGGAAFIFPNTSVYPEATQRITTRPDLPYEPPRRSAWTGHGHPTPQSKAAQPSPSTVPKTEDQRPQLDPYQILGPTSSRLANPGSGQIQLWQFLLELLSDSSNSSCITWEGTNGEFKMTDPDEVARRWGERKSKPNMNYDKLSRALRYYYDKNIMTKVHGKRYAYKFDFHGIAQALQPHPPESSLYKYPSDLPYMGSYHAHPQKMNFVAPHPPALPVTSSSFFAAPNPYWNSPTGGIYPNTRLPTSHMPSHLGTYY
Put shortly: as §1

The target of experiment [3] is T3, ELK3 (Homo sapiens, UniProt P41970 1-407).
T3 sequence: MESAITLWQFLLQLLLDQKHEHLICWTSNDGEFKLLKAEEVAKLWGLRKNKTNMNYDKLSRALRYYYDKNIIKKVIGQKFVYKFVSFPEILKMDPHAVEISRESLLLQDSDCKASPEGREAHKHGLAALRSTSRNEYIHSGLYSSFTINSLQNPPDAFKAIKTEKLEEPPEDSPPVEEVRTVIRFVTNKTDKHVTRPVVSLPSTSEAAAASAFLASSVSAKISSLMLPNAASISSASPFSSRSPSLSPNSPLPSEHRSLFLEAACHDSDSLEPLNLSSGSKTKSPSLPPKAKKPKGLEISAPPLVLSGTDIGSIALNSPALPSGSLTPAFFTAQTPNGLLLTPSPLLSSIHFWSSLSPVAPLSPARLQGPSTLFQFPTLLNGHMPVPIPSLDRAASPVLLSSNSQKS
The procedure, abridged: as §1

Experiment [4] deals with T4, ELK4 (Homo sapiens, UniProt P28324-2 1-405).
T4 sequence: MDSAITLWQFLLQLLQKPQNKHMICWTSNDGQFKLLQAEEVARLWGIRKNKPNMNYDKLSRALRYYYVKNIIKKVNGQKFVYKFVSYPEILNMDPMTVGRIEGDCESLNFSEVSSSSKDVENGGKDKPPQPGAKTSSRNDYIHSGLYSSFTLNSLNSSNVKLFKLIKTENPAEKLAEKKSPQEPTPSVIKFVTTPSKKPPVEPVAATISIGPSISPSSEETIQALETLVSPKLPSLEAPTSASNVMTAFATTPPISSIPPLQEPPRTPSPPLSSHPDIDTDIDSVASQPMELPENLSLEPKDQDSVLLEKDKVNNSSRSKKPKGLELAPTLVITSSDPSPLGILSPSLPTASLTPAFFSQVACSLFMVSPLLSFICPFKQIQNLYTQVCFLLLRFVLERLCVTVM
Put shortly: as §1

Experiment [5] has as its target T5, ETV2 (Homo sapiens, UniProt O00321 1-342).
T5 sequence: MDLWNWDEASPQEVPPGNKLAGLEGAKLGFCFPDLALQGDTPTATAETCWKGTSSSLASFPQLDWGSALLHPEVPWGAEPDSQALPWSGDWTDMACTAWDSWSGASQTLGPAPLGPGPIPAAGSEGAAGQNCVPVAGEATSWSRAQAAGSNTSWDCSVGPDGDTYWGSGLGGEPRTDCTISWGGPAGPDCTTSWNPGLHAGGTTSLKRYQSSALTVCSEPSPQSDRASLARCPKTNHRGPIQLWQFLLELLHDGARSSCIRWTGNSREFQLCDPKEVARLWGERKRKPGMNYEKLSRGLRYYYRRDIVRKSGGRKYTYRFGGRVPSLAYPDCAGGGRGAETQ
Put shortly:
as §1

The target of experiment [6] is T6, ELF3 (Homo sapiens, UniProt P78545 1-371).
T6 sequence: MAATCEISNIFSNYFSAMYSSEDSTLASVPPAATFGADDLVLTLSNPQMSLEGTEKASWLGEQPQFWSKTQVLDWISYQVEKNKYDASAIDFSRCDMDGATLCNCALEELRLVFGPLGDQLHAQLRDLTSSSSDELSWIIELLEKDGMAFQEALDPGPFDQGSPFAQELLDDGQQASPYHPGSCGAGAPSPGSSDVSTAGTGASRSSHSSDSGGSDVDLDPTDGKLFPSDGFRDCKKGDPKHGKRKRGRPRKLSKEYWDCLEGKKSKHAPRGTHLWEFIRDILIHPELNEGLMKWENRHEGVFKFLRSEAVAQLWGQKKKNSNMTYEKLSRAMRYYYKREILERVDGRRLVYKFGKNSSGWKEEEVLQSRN
Put shortly: as §1

Experiment [7] concerns the target CRX (Homo sapiens, UniProt O43186 1-299). Put shortly:
as §1

The target of experiment [8] is T7, ERF (Homo sapiens, UniProt P50548 1-548).
T7 sequence: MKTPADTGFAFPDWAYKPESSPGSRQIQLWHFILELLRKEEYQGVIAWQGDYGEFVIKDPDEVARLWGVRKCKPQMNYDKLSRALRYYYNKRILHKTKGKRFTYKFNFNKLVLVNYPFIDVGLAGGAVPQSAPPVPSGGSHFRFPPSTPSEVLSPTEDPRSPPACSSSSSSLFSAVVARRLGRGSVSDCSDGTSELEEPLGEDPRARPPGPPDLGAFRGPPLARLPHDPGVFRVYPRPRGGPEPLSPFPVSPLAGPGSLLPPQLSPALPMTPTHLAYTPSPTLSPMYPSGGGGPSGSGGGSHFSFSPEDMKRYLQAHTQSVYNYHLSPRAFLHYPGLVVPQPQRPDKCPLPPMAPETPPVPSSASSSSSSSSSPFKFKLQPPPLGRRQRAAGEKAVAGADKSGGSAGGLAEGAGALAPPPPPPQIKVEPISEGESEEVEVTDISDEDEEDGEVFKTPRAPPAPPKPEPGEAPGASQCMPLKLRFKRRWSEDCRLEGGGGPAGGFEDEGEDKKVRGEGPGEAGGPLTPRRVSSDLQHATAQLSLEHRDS
Put shortly: as §1

Experiment [9] deals with ELF4 (Homo sapiens, UniProt Q99607 1-663). The procedure, abridged: as §1
Experiment [10] deals with T8, GABPA (Homo sapiens, UniProt Q06546 1-454).
T8 sequence: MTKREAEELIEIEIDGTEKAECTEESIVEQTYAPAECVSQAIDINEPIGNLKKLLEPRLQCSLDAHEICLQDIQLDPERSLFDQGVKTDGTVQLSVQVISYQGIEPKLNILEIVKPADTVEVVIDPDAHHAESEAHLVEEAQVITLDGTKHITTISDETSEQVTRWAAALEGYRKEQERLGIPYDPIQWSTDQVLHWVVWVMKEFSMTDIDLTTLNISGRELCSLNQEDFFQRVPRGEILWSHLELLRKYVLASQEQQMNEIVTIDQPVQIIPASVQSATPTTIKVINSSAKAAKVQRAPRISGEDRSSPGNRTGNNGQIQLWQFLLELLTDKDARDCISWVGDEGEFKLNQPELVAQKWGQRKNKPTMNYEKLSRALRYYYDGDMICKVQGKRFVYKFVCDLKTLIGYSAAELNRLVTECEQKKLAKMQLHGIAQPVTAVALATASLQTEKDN
Put shortly:
as §1

In experiment [11] the target is ETV6 (Homo sapiens, UniProt P41212 1-452). The procedure, abridged: as §1
ETV6, sequence (P41212 whole entry): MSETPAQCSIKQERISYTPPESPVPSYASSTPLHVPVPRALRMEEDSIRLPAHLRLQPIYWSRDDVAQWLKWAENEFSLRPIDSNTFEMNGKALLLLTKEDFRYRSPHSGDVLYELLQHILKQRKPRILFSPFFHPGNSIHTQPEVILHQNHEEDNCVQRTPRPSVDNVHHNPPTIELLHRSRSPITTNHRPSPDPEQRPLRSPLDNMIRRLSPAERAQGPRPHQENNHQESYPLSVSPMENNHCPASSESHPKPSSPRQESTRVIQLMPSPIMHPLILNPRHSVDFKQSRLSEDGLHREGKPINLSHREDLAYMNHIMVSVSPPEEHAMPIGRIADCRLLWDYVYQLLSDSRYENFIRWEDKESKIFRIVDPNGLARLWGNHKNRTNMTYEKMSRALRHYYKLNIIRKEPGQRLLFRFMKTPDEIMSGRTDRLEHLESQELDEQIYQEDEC

ELF4, sequence (Q99607 whole entry): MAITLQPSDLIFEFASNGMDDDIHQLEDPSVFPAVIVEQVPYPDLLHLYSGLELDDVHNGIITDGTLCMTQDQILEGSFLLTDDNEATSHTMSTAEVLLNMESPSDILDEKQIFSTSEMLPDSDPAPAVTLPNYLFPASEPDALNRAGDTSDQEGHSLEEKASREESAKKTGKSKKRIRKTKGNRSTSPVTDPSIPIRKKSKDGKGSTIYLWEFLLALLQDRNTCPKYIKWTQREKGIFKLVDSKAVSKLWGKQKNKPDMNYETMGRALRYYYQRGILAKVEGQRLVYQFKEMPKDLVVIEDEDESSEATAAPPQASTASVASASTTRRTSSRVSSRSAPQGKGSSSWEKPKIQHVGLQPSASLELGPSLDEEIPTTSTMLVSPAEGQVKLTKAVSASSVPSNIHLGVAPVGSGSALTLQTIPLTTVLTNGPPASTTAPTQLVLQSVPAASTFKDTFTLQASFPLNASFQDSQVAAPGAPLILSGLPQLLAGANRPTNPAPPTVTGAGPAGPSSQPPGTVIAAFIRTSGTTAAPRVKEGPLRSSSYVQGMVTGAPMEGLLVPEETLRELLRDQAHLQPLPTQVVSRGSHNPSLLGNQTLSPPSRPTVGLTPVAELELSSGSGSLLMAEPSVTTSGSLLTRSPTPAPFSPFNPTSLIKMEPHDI
CRX, sequence (O43186 whole entry): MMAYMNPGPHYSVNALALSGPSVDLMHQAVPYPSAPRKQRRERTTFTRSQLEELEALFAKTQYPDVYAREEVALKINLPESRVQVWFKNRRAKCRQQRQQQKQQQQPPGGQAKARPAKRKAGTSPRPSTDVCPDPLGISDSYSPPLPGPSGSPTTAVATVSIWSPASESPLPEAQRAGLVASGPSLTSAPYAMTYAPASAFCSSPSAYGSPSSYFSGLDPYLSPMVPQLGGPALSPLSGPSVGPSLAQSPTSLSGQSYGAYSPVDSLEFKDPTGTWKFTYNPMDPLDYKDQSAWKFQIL

For the sequence GTGTTA, the binding signal in experiment [1] is 1.02 fold enrichment (6-mer frequency, TF over GST control); in [2] it was 1.01 fold enrichment (6-mer frequency, TF over GST control); in experiment [3], 1.02 fold enrichment (6-mer frequency, TF over GST control); in experiment [4] it was 1.04 fold enrichment (6-mer frequency, TF over GST control); in experiment [5], 1.01 fold enrichment (6-mer frequency, TF over GST control); in [6], 1.15 fold enrichment (6-mer frequency, TF over GST control). In addition, the binding signal in experiment [7] was 1.11 fold enrichment (6-mer frequency, TF over GST control); in experiment [8] it was 1.06 fold enrichment (6-mer frequency, TF over GST control).
As to GTCACC, in [9], the binding signal is 1.01 fold enrichment (6-mer frequency, TF over GST control).
Take ACAGTT: the binding signal in experiment [4] is 1.02 fold enrichment (6-mer frequency, TF over GST control).
With GCAACA, the binding signal was 1.03 fold enrichment (6-mer frequency, TF over GST control) in experiment [1]; 1.08 fold enrichment (6-mer frequency, TF over GST control) in experiment [10]; 1.06 fold enrichment (6-mer frequency, TF over GST control) in [9]; 1.08 fold enrichment (6-mer frequency, TF over GST control) in experiment [4]; 1.03 fold enrichment (6-mer frequency, TF over GST control) in [5]; 1.01 fold enrichment (6-mer frequency, TF over GST control) in experiment [8]. The binding signal in [11] was 1.03 fold enrichment (6-mer frequency, TF over GST control).

Source of the values: PMC7862700, “An all-to-all approach to the identification of sequence-specific readers for epigenetic DNA modifications on cytosine”.
